Assay results reported in the supplement of paper PMC4709259.
Counter-ions that a name gives are not always drawn. ± gives the standard deviation.

system: Jurkat; assay: cell count relative to DMSO control (fraction of control); higher = more cells (less growth inhibition); settings: 48 h

SMILES	cell count
O=C(O)COCCN1CCN([C@H](c2ccccc2)c2ccc(Cl)cc2)CC1 [Levocetirizine Dihydrochloride] (concentration: 25 µM)	0.91 ± 0.068
COCCCC/C(=N\OCCN)c1ccc(C(F)(F)F)cc1 [Fluvoxamine Maleate] (concentration: 25 µM)	0.866 ± 0.083
N[C@@H](CC(=O)N1CCn2c(nnc2C(F)(F)F)C1)Cc1cc(F)c(F)cc1F [Sitagliptin Phosphate] (concentration: 25 µM)	0.554 ± 0.18
C#C[C@]1(O)CC[C@H]2[C@@H]3CCc4cc(OC)ccc4[C@H]3CC[C@@]21C [Mestranol] (concentration: 25 µM)	0.91 ± 0.12
Cc1nnc(SCC2=C(C(=O)O)N3C(=O)[C@@H](NC(=O)Cn4cnnn4)[C@H]3SC2)s1 [Cefazolin·Na] (concentration: 25 µM)	0.768 ± 0.013
CS(=O)(=O)CCNCc1ccc(-c2ccc3ncnc(Nc4ccc(OCc5cccc(F)c5)c(Cl)c4)c3c2)o1 [Lapatinib Ditosylate] (concentration: 25 µM)	0.911 ± 0.14
N[C@@H]1CONC1=O [Cycloserine] (concentration: 25 µM)	0.475 ± 0.095
Cc1cccc(C)c1OCC(=O)N[C@@H](Cc1ccccc1)[C@@H](O)C[C@H](Cc1ccccc1)NC(=O)[C@H](C(C)C)N1CCCNC1=O [Lopinavir] (concentration: 25 µM)	0.373 ± 0.029
OCCOCCN1CCN(C(c2ccccc2)c2ccc(Cl)cc2)CC1 (stereo not drawn) [Hydroxyzine Dihydrochloride] (concentration: 25 µM)	0.968 ± 0.063
O=C1Cc2cc(CCN3CCN(c4nsc5ccccc45)CC3)c(Cl)cc2N1 [Ziprasidone] (concentration: 25 µM)	0.838 ± 0.098
N=C(N)NC(=O)Cc1c(Cl)cccc1Cl [Guanfacine·HCl] (concentration: 25 µM)	0.695 ± 0.13
Nc1ccc(C(=O)NCC(=O)O)cc1 [Aminohippurate·Na] (concentration: 25 µM)	0.792 ± 0.089
CC1=C(C(=O)O)N2C(=O)[C@@H](NC(=O)[C@H](N)c3ccccc3)[C@H]2SC1 [Cephalexin Monohydrate] (concentration: 25 µM)	0.931 ± 0.068
CC[C@H](C)C(=O)O[C@H]1C[C@@H](C)C=C2C=C[C@H](C)[C@H](CC[C@@H]3C[C@@H](O)CC(=O)O3)[C@H]21 [Lovastatin] (concentration: 25 µM)	0.664 ± 0.15
Clc1ccccc1CN1CCc2sccc2C1 [Ticlopidine·HCl] (concentration: 25 µM)	0.752 ± 0.017
N=C(N)NC(=O)c1nc(Cl)c(N)nc1N [Amiloride·HCl·2H2O] (concentration: 25 µM)	0.504 ± 0.045
CCN(CC)CC(=O)Nc1c(C)cccc1C [Lidocaine·HCl·H2O] (concentration: 25 µM)	1.03 ± 0.14
CC(=O)OCC(=O)[C@@]12OC(C)(C)O[C@@H]1C[C@H]1[C@@H]3C[C@H](F)C4=CC(=O)C=C[C@]4(C)[C@@]3(F)[C@@H](O)C[C@@]12C [Fluocinonide] (concentration: 25 µM)	0.551 ± 0.03
